Hits are enriched below; roughly 3.2% of the tested compounds scored in any of these assays.
LASV entry inh: qHTS for Inhibitors of binding or entry into cells for Lassa Virus; Lassa virus pseudotype entry inhibition, cell reporter; Potency, µM (top dose mostly 37.9 µM), for the others: at the top dose activity change, negative = inhibition, hits mostly inhibitors; AID 540256, 2011; 300,000 tested, 1.2% active; calls by dose curve; tested in HEK293 cells; further: nearly all actives have a fitted effect of over 50% in size
MARV entry inh: qHTS for inhibitors of binding or entry into cells for Marburg Virus; Marburg virus pseudotyped entry inhibition, cell reporter; AID 540276, 2011; Potency, µM (doses to about 37.8 µM), for the others: at the top dose activity change, negative = inhibition, most hits filed as inhibitors; 300,000 tested, 1.8% active; calls by dose curve; tested in HEK293 cells
FMDV antiviral: High Throughput Screening for Foot and Mouth Disease Virus Antivirals. AID 1159524, 2015. Potency, µM (series often up to 57.9 µM), inactives show top-dose activity change, negative = inhibition, actives largely listed as inhibitors. FMDV antiviral cell-based qHTS. 410,000 tested, 1.2% active; calls by dose curve; tested in HEK293T cells; further: read-out not given here; nearly all actives have a fitted effect of over 45% in size
VACV Venus inh: qHTS for Stage-Specific Inhibitors of Vaccinia Orthopoxvirus: Venus Reporter Primary qHTS. AID 720580, 2013. Potency, µM (series often up to 36.5 µM), without a hit: at the top dose activity change, negative = inhibition, usual class: inhibitors. Vaccinia virus Venus reporter expression, fluorescence. 330,000 tested, 0.46% active; calls by dose curve; tested in A549 cells; further: nearly all actives have a fitted effect of over 30% in size
VACV mCherry inh: qHTS for Stage-Specific Inhibitors of Vaccinia Orthopoxvirus: mCherry Reporter Primary qHTS | Vaccinia virus mCherry reporter infection, fluorescence | 310,000 tested, 0.63% active | Potency, µM (highest dose often 36.5 µM), inactives show at the highest dose activity change, negative = inhibition, actives largely listed as inhibitors | AID 720579, 2013; calls by dose curve; tested in A549 cells; further: nearly all actives have a fitted effect of over 35% in size
Active calls of the source: *; i = inactive; ? = inconclusive; . = not tested or not shown; ! = repeats disagree; [ ] = another dose, or the depositor's remark. On the % scale 0 is the no-effect control and ±100 the full control effect; potency means the concentration at half of the fitted maximal effect.

SMILES	LASV entry inh	MARV entry inh	FMDV antiviral	VACV Venus inh	VACV mCherry inh
CCOC(=O)Cc1ccc(NC(=O)N2CC(CC)Oc3ccccc32)cc1 (stereo not given)	-18.0%[46.1 µM]	.	-19.8%	-0.8%	2.6%
O=C(C[n+]1cccc(Br)c1)c1ccc(-c2ccccc2)cc1	.	.	4.8%	-17.3%	-4.0%
COc1ccc(C(=O)C2CCCN(Cc3c(F)ccc(F)c3F)C2)c(OC)c1 (stereo not given)	-31.2%[46.1 µM]	?	-9.7%	-9.6%	-12.2%
O=C1C(N2CCOCC2)=C(n2nnc3ccccc32)C(=O)c2ccccc21	?	7.94µM*	10µM*	?	?
COCc1c(C(=O)N2CC3CCC2C3)cnn1-c1nccc(-c2ccccc2OC)n1 (stereo not given)	.	.	31.2%	-9.3%	-19.5%
CC(C)(C)OC(=O)NCc1ccc(CNC(=O)c2nc[nH]c2C(=O)N2CCN(C(=O)OC(C)(C)C)CC2)cc1	.	.	20µM*	-22.5%	i
CN(Cc1cnc2nc(N)nc(N)c2n1)c1ccc(C(=O)NC(CCC(=O)O)C(=O)O)cc1 (stereo not given)	?	?	-24.1%	?	11.2µM*
NC1=NC(=O)/C(=C/c2ccc(Br)cc2)S1	.	.	7.1%	.	.
Cc1c(C(=O)N2CCOCC2)sc2ncnc(N3CCc4ccccc4C3)c12	-27.2%	-5.1%	-19.3%	-21.5%	.
CCOc1cc(C=C2C(=O)NC(=O)NC2=O)ccc1OCC(=O)N1CCOCC1	2.1%	-5.9%	-10.7%	-7.8%	-14.2%
Cc1ccc(CSc2nnc(-c3ccc(NC(=O)CCc4ccccc4)cc3)n2C)cc1	.	.	.	-9.1%	-10.1%
CCCCc1c(-c2cccc(OC)c2)ncn1CCc1ccccc1OC	.	.	25.1µM*	?	-9.3%
O=c1cc(-c2ccccc2Cl)oc2c(NS(=O)(=O)c3cc(Cl)cc(Cl)c3O)ccc(O)c12	-4.5%	-2.0%	?	12.6µM*	?
COc1cc(CNC2CCCCCCC2)cc(Cl)c1OC	?	?	-17.6%	-19.1%	-12.1%
COc1ccc(C(=O)Nc2nc(C)c3cc4c(cc3n2)OCO4)cc1	-1.0%[46.1 µM]	?	25.1µM*	-1.7%	-6.5%
CCC(C)n1c(NC(=O)c2ccccc2)c(C#N)c2nc3ccccc3nc21 (stereo not given)	?	?	11.2µM*	?	.
CCC1CN(CCNC(=O)c2cc(C)nn2CC)Cc2cc(OC)ccc2O1 (stereo not given)	.	.	10.4%	-10.1%	-9.2%
CC(C)c1ccc(NC(=O)C2CCC(CNS(=O)(=O)c3ccc4c(c3)CCCC(=O)N4)CC2)cc1 (stereo not given)	?	.	25.1µM*	?	?
O=C(Nc1ccc(N2CCN(Cc3ccccc3F)CC2)cc1)c1ccc([N+](=O)[O-])o1	-13.2%	?	?	?	3.98µM*
Cc1nn(-c2ccccc2)c(C)c1-c1nnc(-c2c(C)nn(-c3ccccc3)c2C)o1	?	?	31.6µM*	-1.2%	-12.0%
Cc1ccc(F)cc1-c1cc(C(=O)NCc2cc(C(F)(F)F)cc(C(F)(F)F)c2)[nH]n1	.	.	-9.5%	3.7%	27.6%
CCc1cccc(-n2c(=O)c3cccnc3n2CC(=O)Nc2ccc(F)c(C)c2)c1	?	.	-23.3%	-10.4%[7.34 µM]	-9.9%[7.34 µM]
N#Cc1nc(NCC(F)F)nc(Nc2cc(F)cc(F)c2)n1	.	.	11.2µM*	.	.
COc1ccccc1NS(=O)(=O)c1cc(NC(=O)c2ccc3ccccc3n2)ccc1Cl	4.5%	?	64.3%	-7.6%	-11.7%
O=C([C@@H]1C[C@@H](Sc2nc3ccccc3[nH]2)CN1Cc1c(F)cccc1F)N1CCOCC1	.	.	-14.1%	-13.2%	-3.9%
SMILES	LASV entry inh	MARV entry inh	FMDV antiviral	VACV Venus inh	VACV mCherry inh
O=C(Nc1ccccc1)Nc1cc(Cl)cc(Cl)c1	?	?	-28.7%	11.2µM*	.
Cc1sc2ncnc(NCC3CCCO3)c2c1C (stereo not given)	-19.6%	-29.9%	28.2µM*	-21.9%	i[1.46 µM]
COc1ccc(C(=O)Nc2ccc3nc(N4CCC(C)CC4)cc(C)c3c2)cc1	13.4%[46.1 µM]	?	31.6µM*	-12.4%	-14.3%
CC(C)c1ccc(/C=C/C(=O)Nc2nncs2)cc1	8.91µM*	?	-49.9%	-22.3%	2.0%
C[C@@H]1CN(C2CCN(C(=O)c3ccccc3)CC2)C[C@H](C)O1	.	0.0%	.	.	.
O=C(c1cccn1-c1nnc(N2CCCC2)s1)N1CCN(c2ccccc2)CC1	-2.0%[46.1 µM]	.	7.9%	-11.8%	-3.6%
Brc1ccc(NC2=Nc3ccccc3CC2)cc1	-26.3%	-23.8%	6.3%	.	.
COc1ccc(CN(C)CC(=O)Nc2ccc(SC(F)F)cc2)cc1OC	?	?	17.8µM*	-16.6%	-19.5%
CN(Cc1ccc(Cl)s1)C(=O)CCl	11.2µM*	?	11.2µM*	-25.3%	-16.2%
CCC(=NCc1ccc(F)cc1)c1c(O)n(C)c(=O)n(C)c1=O	-4.9%	?	39.8µM*	.	.
COc1ccc(/C=C/C(=O)c2c(O)cc(C)oc2=O)c(OC)c1	15.2%	-7.3%	10.4%	42.8%	i
Cc1cc(-n2c(C)cc(C(=O)CCl)c2C)no1	?	2.82µM*	22.4µM*	?	-28.3%
Cc1ccc(NC(=O)CSc2ncnc3ccccc23)cc1S(=O)(=O)N1CCCCCC1	-0.3%	?	8.91µM*	?	?
CCCn1c(SCC(=O)Nc2ccc(C(=O)Nc3ccccc3OC)cc2)n[nH]c1=O	-7.6%	7.2%[46.1 µM]	31.6µM*	-14.6%	-8.8%
Cc1oc2c(cc(NS(=O)(=O)c3ccc4c5c(cccc35)C(=O)N4)c3ccccc32)c1C(=O)OC(C)C	?	-21.1%	3.0%	.	.
CC(=O)C1=C(C)N(Cc2ccccc2)C(=O)NC1c1ccc(Br)cc1 (stereo not given)	15.6%[14.3 µM]	-4.3%[14.2 µM]	.	.	.
CC(=O)Nc1ccc(NC(=O)c2ccc3sc([C@H]4C[C@H](O)[C@@H](CO)O4)nc3c2)cc1	.	.	-11.1%	-0.2%	i
COc1ccc(/C=C2\CCc3ccccc3C2=O)cc1OC	1.1%	-11.2%	15.3%	?	7.94µM*
COc1ccccc1C1CCN(Cc2ccc3ccccc3c2)CC1	6.7%	7.08µM*	?	-12.0%	-19.9%
CCCCC1=CC2=CC(=O)C(C)(OC(=O)CC)C(=O)C2=CN1CCc1ccc(Br)cc1 (stereo not given)	.	.	-13.7%	-10.9%	-25.9%
Clc1nccnc1N/N=C/c1ccc(Br)cc1	.	.	58.2%	.	.
CN(C)C1C(=O)C(C(N)=O)=C(O)[C@@]2(O)C(=O)C3=C(O)c4c(O)ccc(Cl)c4[C@](C)(O)C3CC12 (stereo not given in full)	.	.	-9.9%	7.7%	-17.6%
O=C(Nc1ccc(Cl)cc1)O/N=C(\c1ccccc1)c1ccccn1	17.5%	10.2%	.	-4.5%	i
CCOc1ccc(S(=O)(=O)c2c(C(=O)c3ccc(C)cc3)cnc3cc4c(cc23)OCCO4)cc1	-10.8%	?	10.1%	-14.1%	-12.6%
CN1C(=S)S[C@@H](N(O)C(=O)Nc2ccccc2)C1(C)C	.	2.0%	.	.	.
OC(CC#CCN1CCCC1)(c1ccccc1)c1ccccc1	-28.2%	10µM*	-10.3%	-15.5%	-13.7%
